# Screens: PubChem, National Center for Advancing Translational Sciences (NCATS)
# EPAC1 antagonist – antagonists of human EPAC1; EPAC1 GEF assay, Rap1b-BODIPY-GDP exchange fluorescence; Potency, µM (titrated, usually from 115 µM), for the others: top-dose activity change, negative = inhibition, most hits filed as inhibitors; actives 0.14% (n = 360,000); AID 720709;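 also: plate controls were vehicle for no effect and positive control for full effect; nearly all actives have a fitted effect of over 50% in size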
# Target sequence (O95398 whole entry, looked up): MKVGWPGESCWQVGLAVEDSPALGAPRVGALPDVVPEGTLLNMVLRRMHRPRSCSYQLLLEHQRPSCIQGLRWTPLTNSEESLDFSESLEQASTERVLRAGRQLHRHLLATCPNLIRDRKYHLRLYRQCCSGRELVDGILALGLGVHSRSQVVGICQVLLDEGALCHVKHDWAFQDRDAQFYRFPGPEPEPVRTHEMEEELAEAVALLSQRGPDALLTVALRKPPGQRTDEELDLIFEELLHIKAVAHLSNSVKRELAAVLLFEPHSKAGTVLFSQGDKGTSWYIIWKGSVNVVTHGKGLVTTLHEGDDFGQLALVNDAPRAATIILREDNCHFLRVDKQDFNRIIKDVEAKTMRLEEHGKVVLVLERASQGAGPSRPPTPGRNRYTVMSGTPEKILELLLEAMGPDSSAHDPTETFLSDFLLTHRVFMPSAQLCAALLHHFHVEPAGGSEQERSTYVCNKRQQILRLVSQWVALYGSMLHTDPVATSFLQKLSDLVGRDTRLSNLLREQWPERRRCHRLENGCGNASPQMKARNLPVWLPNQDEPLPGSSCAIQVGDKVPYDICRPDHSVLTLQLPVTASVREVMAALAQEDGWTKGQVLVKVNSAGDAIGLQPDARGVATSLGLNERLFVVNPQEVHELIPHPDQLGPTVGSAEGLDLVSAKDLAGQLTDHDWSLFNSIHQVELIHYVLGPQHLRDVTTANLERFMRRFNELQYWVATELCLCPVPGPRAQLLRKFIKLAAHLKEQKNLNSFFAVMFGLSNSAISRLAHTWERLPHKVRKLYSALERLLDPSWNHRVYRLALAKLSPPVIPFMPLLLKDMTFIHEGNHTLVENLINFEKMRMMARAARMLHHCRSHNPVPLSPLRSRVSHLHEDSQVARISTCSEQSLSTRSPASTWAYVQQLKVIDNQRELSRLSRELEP
# EPAC1 agonist – activates human EPAC1 exchange factor; O95398; EPAC1 agonist qHTS, biochemical assay; response scale: 100% = response to 6.5 mM cAMP; Potency, µM (highest dose often 154 µM), for inactives: top-dose activation, hits mostly activators; actives 0.073% (n = 360,000); AID 720707; also: nearly all actives have a fitted effect of over 60% in size
#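 Multi-concentration qHTS readout: loss of Rap1B-bound BODIPY-GDP fluorescence driven by 100 nM EPAC1 with excess GDP (50 uM), monitored kinetically at room temperature; agonist response expressed relative to 6.5 mM cAMP.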
# USP1 inh – blocks the human USP1/UAF1 deubiquitinase complex | recombinant USP1/UAF1, Ub-Rhodamine cleavage fluorescence | Potency, µM (series often up to 57.1 µM), for inactives: top-dose activity change, negative = inhibition, hits mostly inhibitors | actives 0.23% (n = 390,000); also: % is scaled to controls: 0 for no effect and ±100 for the full control effect; nearly all actives have a fitted effect of over 60% in size
#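 In this screen, compounds sit with the deubiquitinase complex (1nM) for 15 min at room temperature before Ub-Rho is added at 150nM final. Fluorescence rise is then followed for 6 reads every 60 seconds.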
# EPAC2 antag – antagonists of human EPAC2. actives 0.18% (n = 360,000). EPAC2 GEF exchange of Rap1B-BODIPY-GDP, fluorescence. Potency, µM (doses to about 114 µM), for inactives: top-dose activity, negative = inhibition, actives largely listed as inhibitors. Q8WZA2; also: % is scaled to controls: 0 for no effect and ±100 for the full control effect; nearly all actives have a fitted effect of over 45% in size
# EPAC2 ag – EPAC2 (human) agonism; Q8WZA2; AID 720711; actives 0.079% (n = 360,000); EPAC2 activation, biochemical qHTS; response scale: 100% = 6.5 mM cAMP response; Potency, µM (titrated, usually from 154 µM), for inactives: top-dose activation, most hits filed as activators; also: nearly all actives have a fitted effect of over 50% in size
#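 Compounds were titrated in qHTS against a Rap1B-BODIPY-GDP (250 nM) complex with EPAC2 (100 nM) and GDP (50 uM). BODIPY-GDP release tracked at 480/540 nm over 30 min at room temperature, normalized to 6.5 mM cAMP.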
# * hit, by the source's call; ? = inconclusive; . = no result given; [ ] = another dose, or the depositor's remark. This is a sample that favours compounds with a hit; in the whole collection about 0.49% have one here. Calls follow the shape of the dose curve; as a rule, active = well fitted curve in the direction sought with a large enough effect; inconclusive = small, poorly fitted or top-dose-only effect, or another doubt; inactive = no such curve, though single readings can be large; an effect the other way counts as inactive or inconclusive. Potency is read from the fitted curve at half-maximal effect.
SMILES,EPAC1 antagonist,EPAC1 agonist,USP1 inh,EPAC2 antag,EPAC2 ag
C=CCSc1nc(-c2ccc(OC)cc2)c(C#N)c(=O)n1CC=C,-7%,-4%,?,40µM*,-3%
CC(=O)Nc1ccc(C2=NNC(=Nc3cccc(S(=O)(=O)N(C)C)c3)SC2)cc1,-13%,-13%,10µM*,-2%[57.1 µM],-17%
CC(C)c1ccc(S(=O)(=O)/N=C2/C=C(Sc3ncn[nH]3)C(=O)c3ccccc32)cc1,56µM*,13%,1.8µM*,89µM*,2%
CCCCc1c(-c2ccccc2F)ncn1CCc1ccccc1OC,-15%,-7%,.,42µM*,16%
O=C(O)COc1ccccc1/C=N/NC(=O)CSc1nnc(SCc2ccc(Cl)cc2)s1,11%,0%,-20%,-15%,-2%
COc1cc(/C=C2/C(=N)N3C(=NC2=O)SN=C3S(C)(=O)=O)ccc1OS(=O)(=O)c1ccc(C)cc1,50µM*,-4%,-22%,?,1%
CC(=O)c1ccc(NC(=O)CSc2nccn2Cc2ccco2)cc1,.,.,0%,.,.
COc1ccccc1Nc1nc(-c2sc(N)nc2C)cs1,8%,-4%,-23%,2%,-4%
Cc1[nH]n(C(N)=S)c(=O)c1C(c1ccccc1)C(C#N)C#N (stereo not drawn),13%,-9%,-19%,17%,1%
COc1cc(/C=C2\SC(=S)N(CC(=O)O)C2=O)ccc1OS(=O)(=O)c1ccc(C)cc1,89µM*,-11%,-16%,?,-12%
O=C1CCn2c1c(O)c1ccccc1c2=O,0%,13%,5µM*,1%,32%
COc1ccc(S(=O)(=O)N2CCCCC2)cc1NC(=O)c1c(F)cccc1Cl,56µM*,2%,0%,-14%,2%
COc1cc(/C=C2/SC(=S)N(Cc3ccccc3)C2=O)ccc1OS(C)(=O)=O,-26%,6%,-5%,0%,19%
Cc1cccc(N2C(=O)c3cccc4c(N(C)CCO)ccc(c34)C2=O)c1,49%,112µM*,28µM*,72%,100µM*
COc1ccc(C2=CC3=C(Br)C(=O)C(C)(O)C(=O)C3=CO2)cc1 (stereo not drawn),-15%,1%,35µM*,?,7%
CC1=CC2=NC(=O)/C(=C\c3cc(C)n(-c4cccc(Cl)c4)c3C)C(=N)N2O1,-29%,8%,-2%,-1%,12%
CCc1nc2c(OCc3c(C)noc3C)cccn2c1N(C)C(=O)C(C)C,-2%,-2%,.,4%,9%
Cc1ccccc1CCNC(=O)c1ccc2c(c1)nc1n2CCC(C)C1 (stereo not drawn),.,.,0%,.,.
CCCCN(C)CCNC(=O)c1cc(=O)[nH]c2ccc(S(=O)(=O)N3CCCCCC3)cc12,.,.,-16%,.,.
Cc1cn2c(=O)c(S(=O)(=O)N3CCN(c4cc(Cl)ccc4C)CC3)c(C)nc2s1,.,.,-24%,.,.
Cc1ccc([C@@H]2CC=C(C(=O)O)[C@H](c3ccc(F)cc3)N2S(=O)(=O)c2ccc(C)cc2)cc1,4%,7%,-16%,-2%,15%
CC(C)CCNC(=O)c1ccc(NC(=O)N2CCCCc3ccccc32)cc1,.,.,-1%,.,.
CCOc1ccc(S(=O)(=O)Nc2nc3ccccc3nc2-n2ccc(=NC(=O)c3cccs3)cc2)cc1,-14%,?,0%,41%,100µM*
Cc1cccc(NC(=O)CSc2ncc(-c3ccc(Br)cc3)[nH]2)c1,.,.,-7%,.,.
CCN(CC)CCCNc1ccc2ncn3c4ccc(O)cc4c(=O)c1c23,9%,21%,28µM*,60%,-13%
SMILES,EPAC1 antagonist,EPAC1 agonist,USP1 inh,EPAC2 antag,EPAC2 ag
COc1ccc(OC)c(CCNc2ncnc3onc(-c4ccc(F)cc4)c23)c1,.,.,-28%,.,.
COc1ccc(-c2csc(NC(=O)c3ccccc3NS(=O)(=O)c3ccc(F)c(F)c3)n2)cc1,50µM*,-1%,-25%,16µM*,10%
Cc1ccc(-c2cn3nc(-c4ccccc4)c(-c4ccccc4)nc3n2)cc1,7%,16%,?,213%,100µM*
CCOC(=O)C1=C(C)N=c2s/c(=C\c3cccn3C)c(=O)n2C1c1cccc(OC)c1OC (stereo not drawn),4%,22%,-16%,17%,112µM*
CC(C)N1CCc2c(sc(NC(=O)c3ccc(S(=O)(=O)N(C)C4CCCCC4)cc3)c2C(N)=O)C1,.,.,-18%,.,.
CSc1ncc(C(=O)NCc2cccc(C)c2)c(-c2ccccc2)n1,.,.,-6%,.,.
COc1ccccc1/C=C/c1nc(C#N)c(N2CCN(C)CC2)o1,.,.,-8%,.,.
COc1cc(/C=C2/SC(=S)N(CC(=O)O)C2=O)ccc1OC(=O)c1cccs1,79µM*,-8%,-14%,?,12%
CSC1=NSC2=NC(=O)/C(=C/c3coc4ccccc4c3=O)C(=N)N12,76%,100µM*,25µM*,93%,89µM*
N#C/C(=C\c1coc2ccc(O)cc2c1=O)C(=O)Nc1nc2ccccc2s1,114%,89µM*,25µM*,110%,32µM*
COc1cc(NCCCC(C)N)c2ncccc2c1 (stereo not drawn),?,0%,5µM*,-4%,6%
CC(=O)Nc1ccc(S(=O)(=O)/N=C2\C(=O)c3ccccc3C([O-])=C2n2cc[n+](-c3ccccn3)c2)cc1,14%,-7%,25µM*,1%,2%
CCC(C)n1c(=N)c(C#N)cc2c(=O)n3ccccc3nc21 (stereo not drawn),7%,-7%,-16%,87%,56µM*
O=C(CCNS(=O)(=O)c1ccc(Br)s1)Nc1ccc(Br)cc1,.,.,-32%,.,.
Nc1ccc2c3c(cccc13)C(=O)N(c1ccccc1)C2=O,454%,100µM*,?,421%,100µM*
COc1ccc(CCN2C(=O)N(c3ccc(F)cc3)C(=O)C2CC(=O)Nc2ccc(OC)cc2)cc1 (stereo not drawn),.,.,-11%,.,.
CCCCCC(=O)Cc1cc(O)cc2c1C(=O)Oc1cc(O)c(C(=O)O)c(CCCCC)c1O2,40µM*,-10%,?,16µM*,-9%
C[C@@H]1CC=C[C@@H]2[C@H]1C(=O)N(Cc1ccccc1)[C@H]2c1cccc(Br)c1,0%,-2%,-13%,-6%,2%
CCOC(=O)c1c(C)nc2sc(C(N)=O)c(N)c2c1-c1ccccc1,-3%,-7%,-23%,-3%,7.9µM*
COc1ccc(N2CC(NC(=O)COc3ccccc3C)CC2=O)cc1OC (stereo not drawn),.,.,-21%,.,.
CCCCNc1nc(Oc2ccc(=O)n(C)n2)nc(N2CCOCC2)n1,.,.,-1%,.,.
